This is a sample that favours compounds with a hit; in the whole collection about 6.8% have one here.
Pf Dd2 inh: P. falciparum Dd2 growth inhibition; AID 1159554; actives 2.3% (n = 94,000); activity change, % at 10 µM; SYBR Green, 72 h; stronger effect = lower value; in the data active = activity change below about -80%; inconclusive = no clear call, values can overlap the other calls
C diff growth: blocks growth of Clostridium difficile; AID 1259249; growth activity, negative = inhibition, % at 16 µg/mL (by protocol); actives 0.25% (n = 86,000); Clostridium difficile clinical isolate growth, OD600, 24 h; stronger effect = lower value;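 active = mean growth activity at or below -80% and every replicate also at or below -80%; inconclusive = mean at or below -80% but some replicate above -80%; inactive = mean growth activity above -80%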
T cruzi growth-1: blocks T. cruzi growth in NIH3T3 culture | T. cruzi beta-gal in NIH3T3, GalScreen luminescence, 90 h | inhibition, % at 8.34 µM | actives 5.9% (n = 77,000) | AID 624255;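 active = mean inhibition above about 93%, with at least 55% of replicates each passing it, limit read from the data, passing the limit was not always enough; inconclusive = only one of those two conditions holds; inactive = neither condition holds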
T cruzi growth-2: Trypanosoma cruzi proliferation inhibition. shares compounds with T cruzi growth-1. T. cruzi beta-gal in NIH3T3, GalScreen luminescence, 90 h. inhibition, % at 8.35 µM. actives 72% (n = 5,600);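 active = mean replicate inhibition above about 95% and at least 55% of replicates individually reaching it, limit read from the data; inconclusive = only one of the two criteria is met; inactive = neither criterion is met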
T cruzi growth-3: inhibitors of T. cruzi proliferation | shares compounds with T cruzi growth-1 | T. cruzi beta-gal in NIH3T3, GalScreen luminescence, 90 h | inhibition, % at 2.09 µM | actives 21% (n = 5,600);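 active = mean inhibition above about 95%, with at least 55% of replicates also reaching it, limit read from the data; inconclusive = meets just one of the two conditions; inactive = meets neither condition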
NIH3T3 tox: NIH/3T3 (mouse) viability loss. shares compounds with T cruzi growth-1. NIH/3T3 viability, CellTiter-Glo ATP luminescence, 90 h. actives 14% (n = 5,600). cytotoxicity (signal decrease), % at 8.35 µM;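 active = mean signal decrease across replicates above about 35% based on untreated-well scatter, with enough replicates individually passing, limit read from the data; inconclusive = no rule stated though some were filed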
3T3 cytotox 2: cytotoxicity in mouse NIH/3T3 fibroblasts | shares compounds with T cruzi growth-1 | NIH/3T3 viability, CellTiter-Glo ATP luminescence, 90 h | inhibition, % at 24.9 µM | actives 56% (n = 5,600) | AID 651744;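 active = mean loss of cell viability signal at or above a set limit, and enough replicates individually reaching it; inconclusive = meets only the mean limit or only the replicate share; inactive = meets neither condition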
Numbers stand for hits; 0 = inactive; ? = inconclusive; - = not tested or not shown.

SMILES	Pf Dd2 inh	C diff growth	T cruzi growth-1	T cruzi growth-2	T cruzi growth-3	NIH3T3 tox	3T3 cytotox 2
C[C@@H]1CCCCO[C@@H](CN(C)C(=O)Nc2cccc3ccccc23)[C@@H](C)CN([C@@H](C)CO)C(=O)c2cc(NC(=O)NC3CCCCC3)ccc2O1	0	0	0	-	-	-	-
CN(C)CCCNC(=O)C[C@H]1CC[C@@H]2[C@H](COC[C@@H](O)CN2C(=O)c2ccncc2)O1	0	0	0	-	-	-	-
O=C(Nc1cccc(F)c1)N1CCCCN2[C@H](CO)[C@H](c3ccc(-c4ccccc4F)cc3)[C@@H]2C1	0	0	107	96	0	0	59
C[C@@H]1CN([C@H](C)CO)C(=O)c2cc(NC(=O)Nc3ccc(C(F)(F)F)cc3)ccc2O[C@@H](C)CCCCO[C@@H]1CN(C)CC1CCCCC1	0	0	?	?	111.6	117.8	104.9
CCC(=O)NC[C@H]1[C@H](c2ccc(C3=CCCC3)cc2)[C@@H](CO)N1C(=O)C1CC1	0	0	0	-	-	-	-
COc1ccc(NC(=O)Nc2ccc3c(c2)CC(=O)N([C@@H](C)CO)C[C@@H](C)[C@H](CN(C)S(=O)(=O)c2ccc(Cl)cc2)O3)cc1	0	0	0	-	-	-	-
C[C@@H]1CN([C@H](C)CO)C(=O)c2cc(NC(=O)CCC(F)(F)F)ccc2O[C@@H](C)CCCCO[C@H]1CN(C)C(=O)Nc1cccc2ccccc12	0	0	0	-	-	-	-
CO[C@H]1CN(C)C(=O)c2ccc(NC(=O)c3nc4ccccc4s3)cc2OC[C@@H](C)N(Cc2ccncc2)C[C@@H]1C	0	-	-	-	-	-	-
CO[C@@H]1CN(C)C(=O)c2cc(NC(=O)C3CC3)ccc2OC[C@H](C)N(C(=O)c2cnccn2)C[C@H]1C	0	-	0	-	-	-	-
O=C(NCC[C@@H]1CC[C@H](NC(=O)C2CCC2)[C@@H](CO)O1)c1cnccn1	0	-	0	-	-	-	-
N#Cc1ccc(-c2ccc([C@H]3[C@H](CO)N4CCCCN(S(=O)(=O)c5ccccc5)C[C@@H]34)cc2)cc1	0	0	116	108	0	51	88
CCCN1[C@@H]2c3ccc(C4=CCCC4)c(=O)n3C[C@@H]2[C@@H](CO)[C@@H]1C(=O)NCc1cccc(OC)c1	0	0	101	0	0	0	?
CCN(C[C@H]1[C@H](c2ccc(-c3ccccc3)cc2)[C@H](CO)N1C(C)=O)C(C)=O	0	0	105.6	0	0	0	0
CCC(=O)NC[C@@H]1[C@@H](c2ccc(C3=CCCC3)cc2)[C@@H](CO)N1CC1CCCC1	0	0	-	-	-	-	-
O=C(CN1CCOCC1)N1CCCCN2[C@H](CO)[C@@H](c3ccc(-c4ccccc4)cc3)[C@H]2C1	0	0	0	-	-	-	-
CO[C@@H](CN(C)C(=O)c1ccc2c(c1)OCO2)[C@@H](C)CN([C@@H](C)CO)S(=O)(=O)c1ccc(F)cc1	0	-	0	-	-	-	-
C[C@@H]1CN([C@H](C)CO)C(=O)c2cc(C#CCN(C)C)cnc2O[C@H]1CN(C)Cc1cccc(F)c1	0	0	0	-	-	-	-
COc1ccc(NC(=O)N(C)C[C@@H]2Oc3cc(C#CCC(C)C)ccc3S(=O)(=O)N([C@H](C)CO)C[C@@H]2C)cc1	0	0	104.2	100.7	0	0	63.5
O=C(C[C@H]1CC[C@@H]2[C@H](COC[C@@H](O)CN2S(=O)(=O)c2ccc(F)cc2)O1)NCc1ccc(Cl)c(Cl)c1	0	0	0	-	-	-	-
O=C(NC1CCCC1)N1CCCCN2[C@@H](CO)[C@@H](c3ccc(-c4ccncc4)cc3)[C@@H]2C1	0	0	105	97	0	0	0
C[C@@H]1CN([C@@H](C)CO)C(=O)c2cccc(NC(=O)C3CC3)c2O[C@H]1CN(C)Cc1ccc(C(=O)Nc2ccccc2N)cc1	0	0	99	106	0	0	0
CC(C)NC(=O)N(C)C[C@@H]1Oc2cc(C#C[C@@H](C)O)ccc2S(=O)(=O)N([C@@H](C)CO)C[C@H]1C	0	0	-	-	-	-	-
CCN(C[C@H]1N[C@H](CO)[C@H]1c1ccc(C2=CCCC2)cc1)C(=O)c1cccnc1	0	0	0	-	-	-	-
O=C(NC[C@H]1N[C@H](CO)[C@@H]1c1ccc(C2=CCCCC2)cc1)c1ccc(F)cc1	0	0	96.2	99.7	0	0	106.5
COc1ccc(CN(C)C[C@@H]2Oc3ccc(NS(=O)(=O)c4ccc(Cl)cc4)cc3CC(=O)N([C@H](C)CO)C[C@H]2C)cc1	0	0	101	113	0	0	0
SMILES	Pf Dd2 inh	C diff growth	T cruzi growth-1	T cruzi growth-2	T cruzi growth-3	NIH3T3 tox	3T3 cytotox 2
C[C@@H]1CCCCO[C@H](CN(C)CC2CC2)[C@@H](C)CN([C@H](C)CO)C(=O)c2cc(NC(=O)CCC(F)(F)F)ccc2O1	0	0	-	-	-	-	-
COc1ccc(S(=O)(=O)N(C)C[C@H]2Oc3cc(C#CC4CCCC4)ccc3S(=O)(=O)N([C@H](C)CO)C[C@H]2C)cc1	0	0	0	-	-	-	-
C[C@H](CO)N1C[C@H](C)[C@@H](CN(C)Cc2ccccc2)Oc2cc(C#C[C@@H](C)O)ccc2S1(=O)=O	0	0	0	-	-	-	-
C[C@@H]1CN([C@H](C)CO)C(=O)c2cc(C#CC3CCCCC3)cnc2O[C@H]1CN(C)C(=O)Nc1ccccc1	0	0	-	-	-	-	-
C[C@@H]1CN([C@@H](C)CO)S(=O)(=O)c2ccc(Br)cc2O[C@H]1CN(C)Cc1ccncc1	0	0	101	102	99	0	0
COc1cccc(-c2ccc([C@@H]3[C@H]4CN(S(=O)(=O)c5cccs5)CCCCN4[C@H]3CO)cc2)c1	0	0	0	-	-	-	-
O=C(C[C@H]1CC[C@@H](NC(=O)C2CCOCC2)[C@@H](CO)O1)NCc1ccccc1Cl	0	-	0	-	-	-	-
COCC#Cc1ccc2c(c1)O[C@H](CN(C)S(=O)(=O)c1cccc(OC)c1)[C@H](C)CN([C@H](C)CO)S2(=O)=O	0	0	0	-	-	-	-
CC(C)C#Cc1ccc([C@@H]2[C@@H](C#N)N(C(=O)c3cccc(F)c3)[C@H]2CO)cc1	0	0	97	103	0	0	0
Cc1ccc(S(=O)(=O)Nc2ccc3c(c2)C(=O)N([C@@H](C)CO)C[C@@H](C)[C@@H](CN(C)S(=O)(=O)c2ccccc2)OCCCC[C@H](C)O3)cc1	0	0	97.4	102.2	0	0	0
O=C(C[C@@H]1C=C[C@H](NC(=O)CC2CC2)[C@@H](CO)O1)NCc1ccc(Cl)cc1	0	0	0	-	-	-	-
C/C=C/c1ccc([C@@H]2[C@@H](CO)N[C@@H]2CN(CC)C(=O)c2ccccn2)cc1	0	0	100.2	0	0	0	0
COc1ccc(S(=O)(=O)Nc2ccc3c(c2)C(=O)N([C@@H](C)CO)C[C@H](C)[C@H](CN(C)S(=O)(=O)c2c(C)noc2C)O3)cc1	0	0	0	-	-	-	-
COc1ccc(S(=O)(=O)N(C)C[C@@H]2OCCCC[C@H](C)Oc3ccc(NC(=O)Nc4cccc5ccccc45)cc3C(=O)N([C@H](C)CO)C[C@@H]2C)cc1	0	0	0	-	-	-	-
C[C@@H]1CN([C@@H](C)CO)C(=O)c2c(c3ccccc3n2C)-c2ccccc2CO[C@@H]1CN(C)Cc1ccc(C(F)(F)F)cc1	0	0	-	-	-	-	-
C[C@@H]1CN([C@@H](C)CO)S(=O)(=O)c2ccc(Br)cc2O[C@H]1CN(C)S(=O)(=O)c1cccc(F)c1	0	0	107	111	0	0	68
